The structures appear in SMILES notation. About 83,000 compounds went through this panel and 20% of them were active in at least one assay; those are over-represented in the sample as a whole.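 Each cell line was grown in a 96-well plate and treated with one concentration of compound for 48 hours. Values below 10 were considered active.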 Unmarked numbers belong to inactive results. Active and inactive are the calls of the source.

Drawing on PubChem BioAssay (NCI), this text covers growth for 35 compounds.

This assay concerns U251 CNS. Kind of assay: NCI-60 one-dose screen, 48 h (100 = growth as untreated, 0 = no growth, -100 = all killed). Particulars: 10 µM.
Consider `COc1ccc(/C=C2\CCCC3=C2NC(N)=NC3c2ccc(OC)cc2)cc1` (stereo not given), for which the growth is 90.6%.

For `CN(C)CCCOc1cccc(NC2=C(Cl)C(=O)C(Nc3cccc(OCCCN(C)C)c3)=C(Cl)C2=O)c1`, the growth is -78% (active).

Regarding `N#CC1=C(N)Oc2cc(N)ccc2C1c1cccnc1` (stereo not given), the growth was 102%.

In the case of `COc1cc(/C=C/c2cc(/C=C/c3ccc(O)c(OC)c3)n(C(=O)Nc3ccc(C)cc3)n2)ccc1O`, the growth was 6.19% (active).

`Cc1ccc(-n2nnnc2N)c(C)c1`: the growth is 99.5%.

Consider `CCCCN(CCCC)C(=O)[C@H](CC)[C@@H]1CC[C@@H](C)[C@@H]([C@H](C)[C@@H](O)[C@@H](C)C(=O)[C@H](CC)C2O[C@]3(C=C[C@@H](O)[C@]4(CC[C@@](C)([C@H]5CC[C@](O)(CC)[C@H](C)O5)O4)O3)[C@H](C)C[C@@H]2C)O1` (stereo not given in full), for which the growth was 13.9%.

For the compound `COc1ccc2c(c1)C(=O)/C(=C/c1ccc([N+](=O)[O-])o1)O2`, the growth was -55.1% (active).

For the compound `Cc1ccc(S(=O)(=O)N(C)CCCCCC(=O)O)cc1`, the growth is 104%.

Consider `NC1=NC(c2ccc(Cl)cc2)C2=C(N1)/C(=C/c1ccc(Cl)cc1)CCC2` (stereo not given), for which the growth was 13.9%.

`S=C(NCc1ccccc1)NCc1ccccc1`: the growth is 91.6%.

In the case of `COc1cc2cc(Oc3ccc(NC(=O)c4ccccc4)cc3)c(C)nc2cc1OC`, the growth is 59.3%.

Take `Cc1c(Cl)cccc1NC(=O)CN1CCOCC1`: the growth was 106%.

`C=CCN(CC=C)C(=O)[C@H](CC)[C@@H]1CC[C@@H](C)[C@@H]([C@H](C)[C@@H](O)[C@@H](C)C(=O)[C@H](CC)C2O[C@]3(C=CC(=O)[C@]4(CC[C@@](C)([C@H]5CC[C@](O)(CC)[C@H](C)O5)O4)O3)[C@H](C)C[C@@H]2C)O1` (stereo not given in full): the growth was 30.5%.

Regarding `CCN1CCN(CCC(=O)Nc2cccc(-n3cc(-c4ccncc4)c(-c4ccc(Cl)c(OC)c4)n3)c2)CC1`, the growth was -7.85% (active).

Take `Nc1ccn(Cc2nnc(CCC(=O)c3nc4ccccc4[nH]3)o2)c(=O)n1`: the growth is 85.6%.

On to `Cc1ccc2nc(Cl)c(-c3nc4ccccc4o3)cc2c1`, for which the growth is 102%.

In the case of `C/C=C/CSC(C)(C)C(=O)NC`, the growth is 104%.

On to `COc1cc2c(Nc3ccc(S(N)(=O)=O)cc3)ncnc2c(OC)c1OC`, for which the growth was 96.9%.

With `CC(=O)OC1C=CC(OC(C)=O)O1` (stereo not given), the growth is 88.6%.

Regarding `CC(=O)C1N=NCC1c1ccccc1` (stereo not given), the growth was 110%.

As to `O=C(CN(C1CCCCC1)C1CCCCC1)Nc1ccc(S(=O)(=O)c2ccc(NC(=O)CN(C3CCCCC3)C3CCCCC3)cc2)cc1`, the growth was -75.9% (active).

With `Cc1c[nH]c(=O)n(Cc2nnc(CCC(=O)c3nc4ccccc4[nH]3)o2)c1=O`, the growth is 16.6%.

With `O=C(CCn1cnc2c(cc(-c3ccccc3)n2-c2ccccc2)c1=O)Nc1ccc(F)cc1`, the growth was 70.9%.

With `CN(C)CCOc1cccc(NC2=C(Cl)C(=O)C(Nc3cccc(OCCN(C)C)c3)=C(Cl)C2=O)c1`, the growth is -93.2% (active).

Turning to `CN1CCN(CCC(=O)Nc2cccc(-n3cc(-c4ccncc4)c(-c4ccc(Cl)c(O)c4)n3)c2)CC1`, the growth is 32.4%.

On to `CC(=O)Nc1ccc(CC[C@H]2CCC/C=C/[C@@H]3C[C@H](O)C[C@H]3[C@H](O)/C=C/C(=O)O2)cc1`, for which the growth was 15.2%.

Consider `CN(C)CCN(Cc1ccccc1)c1ccc2ccccc2n1`, for which the growth is 94.2%.

In the case of `C/C(=N\O)c1ccc(NC(=O)CSc2nnc(-c3ccccc3)n2-c2ccccc2)cc1`, the growth was 59.2%.

In the case of `CCC(CC)n1c(C)cc(=O)n1C(CC)CC`, the growth is 105%.

Take `CC[C@@H](C(=O)[C@H](C)[C@H](O)[C@@H](C)[C@H]1O[C@H]([C@@H](CC)C(=O)O)CC[C@H]1C)C1O[C@]2(C=C[C@@H](O)[C@]3(CC[C@@](C)([C@H]4CC[C@](O)(CC)[C@H](C)O4)O3)O2)[C@H](C)C[C@@H]1C` (stereo not given in full): the growth was 14.2%.

For the compound `O=C(O)c1cc([N+](=O)[O-])ccc1Oc1ccccc1`, the growth was 95.9%.

As for `O=[N+]([O-])c1cccc(/C=N/NC(=S)NC23CC4CC(CC(C4)C2)C3)c1`, the growth is 68.1%.

For the compound `COc1cc(C(=O)n2nc(-c3cc(OC)c(OC)c(OC)c3)nc2N)cc(OC)c1OC`, the growth is 97.3%.

As for `COc1ccc(-c2n[nH]nc2-c2cc(OC)c(OC)c(OC)c2)cc1`, the growth was 1.61% (active).

In the case of `C=CCN(CC=C)C(=O)[C@H](CC)[C@@H]1CC[C@@H](C)[C@@H]([C@H](C)[C@@H](O)[C@@H](C)C(=O)[C@H](CC)C2O[C@]3(C=C[C@@H](O)[C@]4(CC[C@@](C)([C@H]5CC[C@](O)(CC)[C@H](C)O5)O4)O3)[C@H](C)C[C@@H]2C)O1` (stereo not given in full), the growth was 18.9%.
